# From PubChem BioAssay
# IDE exosite inh = exo-site inhibitors of human insulin-degrading enzyme. purified IDE, FL-6b probe fluorescence polarization; hits give low values. z-score at 20 µM. 6.3% of 17,000 active. AID 1259349;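 active means z-score of -3 or lower, meaning strong loss of probe binding signal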;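 further: His-tagged human IDE residues 42-1019 made in E. coli with 30 nM FL-6b probe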
# Target sequence (P14735 42-1019 limits assumed): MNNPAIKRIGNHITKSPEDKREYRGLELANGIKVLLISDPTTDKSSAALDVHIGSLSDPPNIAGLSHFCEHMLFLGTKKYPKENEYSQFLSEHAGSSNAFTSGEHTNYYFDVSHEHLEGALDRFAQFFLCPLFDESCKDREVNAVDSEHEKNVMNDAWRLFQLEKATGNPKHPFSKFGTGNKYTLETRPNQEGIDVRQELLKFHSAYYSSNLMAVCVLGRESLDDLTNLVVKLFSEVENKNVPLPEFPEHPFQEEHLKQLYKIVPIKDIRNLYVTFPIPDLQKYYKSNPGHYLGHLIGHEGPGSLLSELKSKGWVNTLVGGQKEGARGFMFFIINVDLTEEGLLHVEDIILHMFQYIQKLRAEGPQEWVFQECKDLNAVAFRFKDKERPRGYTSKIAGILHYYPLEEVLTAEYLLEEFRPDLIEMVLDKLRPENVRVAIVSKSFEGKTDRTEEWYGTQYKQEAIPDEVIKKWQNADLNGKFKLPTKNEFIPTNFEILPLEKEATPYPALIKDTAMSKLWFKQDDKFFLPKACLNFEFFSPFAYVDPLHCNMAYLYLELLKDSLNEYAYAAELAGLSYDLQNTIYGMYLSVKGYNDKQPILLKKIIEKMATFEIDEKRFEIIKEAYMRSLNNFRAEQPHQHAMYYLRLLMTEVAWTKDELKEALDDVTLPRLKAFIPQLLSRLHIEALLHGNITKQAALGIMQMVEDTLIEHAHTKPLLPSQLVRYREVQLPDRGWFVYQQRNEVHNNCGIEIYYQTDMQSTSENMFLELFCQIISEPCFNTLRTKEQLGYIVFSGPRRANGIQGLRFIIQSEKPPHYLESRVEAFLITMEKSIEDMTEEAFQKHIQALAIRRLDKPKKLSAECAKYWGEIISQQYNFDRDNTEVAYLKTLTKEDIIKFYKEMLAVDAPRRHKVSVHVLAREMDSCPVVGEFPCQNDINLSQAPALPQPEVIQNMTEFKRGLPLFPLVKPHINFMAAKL
# Numbers stand for hits; 0 = inactive. The entries come from a sample that favours hits as a whole.
SMILES,IDE exosite inh
COC(=O)c1ccc(CN2CC(=O)N3[C@@H](CO)[C@H](c4ccc(Br)cc4)[C@@H]3C2)cc1,0
Cc1cccc(-c2ccc(C3[C@@H]4CN(C(=O)Nc5ccc(F)cc5)C[C@H]3N4)cc2)c1 (stereo partly drawn),0
CN1CCCCN2[C@H](CO)[C@@H](c3ccc(-c4ccccc4)cc3)[C@H]2C1,0
O=C(Nc1ccccc1F)N1CC(=O)N2[C@@H](CO)[C@@H](c3ccc(C#Cc4ccccc4)cc3)[C@@H]2C1,-5.8
COc1cccc(C#Cc2ccc([C@@H]3[C@@H](CO)N4C(=O)CN(C(=O)c5ccccc5)C[C@@H]34)cc2)c1,0
CC(C)NC(=O)N1CCCCN2[C@H](CO)[C@@H](c3ccc(C#Cc4ccccc4F)cc3)[C@@H]2C1,0
C[C@H]1CN([C@@H](C)CO)C(=O)c2c(c3ccccc3n2C)-c2ccccc2CO[C@@H]1CN(C)Cc1cccc(C(F)(F)F)c1,0
O=C(c1ccc(F)cc1)N1CCCCN2[C@H](CO)[C@@H](c3ccc(/C=C/c4ccccc4)cc3)[C@H]2C1,0
COc1ccccc1-c1ccc([C@H]2[C@@H](CO)N3CCCCN(C(=O)NC4CCCC4)C[C@H]23)cc1,-19
N#C[C@H]1N[C@H](CO)[C@H]1c1ccc(C2=CCCC2)cc1,0
COc1cccc(C#Cc2ccc([C@H]3[C@H]4CN(C(=O)c5ccccc5)CC(=O)N4[C@H]3CO)cc2)c1,0
COc1cccc(-c2ccc([C@H]3[C@H]4CN(C(=O)c5cccnc5)CC(=O)N4[C@H]3CO)cc2)c1,0
O=C(NC1CCCC1)N1CCCCN2[C@H](CO)[C@H](c3ccc(-c4cncnc4)cc3)[C@@H]2C1,0
COc1ccc(-c2ccc([C@@H]3[C@@H](CO)N4CCCCN(CC5CCOCC5)C[C@H]34)cc2)cc1,0
Cc1ccccc1-c1ccc([C@@H]2[C@@H](CO)N3CCCCN(CC4CC4)C[C@H]23)cc1,-6.8
C[C@@H]1CN([C@@H](C)CO)C(=O)c2c(c3ccccc3n2C)-c2ccccc2CO[C@@H]1CN(C)C(=O)Nc1ccc2c(c1)OCO2,0
CCS(=O)(=O)N1CCCCN2[C@@H](CO)[C@H](c3ccc(-c4ccccc4F)cc3)[C@@H]2C1,0
Cc1cccc(-c2ccc([C@H]3[C@H]4CN(C(=O)NC(C)C)CCCCN4[C@H]3CO)cc2)c1,-14.4
Cc1ccccc1-c1ccc(C2[C@@H]3CN(Cc4cccnc4)C[C@H]2N3)cc1 (stereo partly drawn),-14
O=C1CN(S(=O)(=O)Cc2ccccc2)C[C@H]2[C@@H](c3ccc(C#Cc4ccccc4)cc3)[C@@H](CO)N12,-3.5
COc1ccc(C#Cc2ccc([C@H]3[C@@H](CO)N4C(=O)CN(C(=O)C5CCOCC5)C[C@H]34)cc2)cc1,0
CN1CCCCN2[C@@H](CO)[C@H](c3ccc(-c4ccccc4)cc3)[C@@H]2C1,0
O=C1N[C@H](Cc2ccccc2)COCc2cnnn2CC[C@@H]1Cc1ccc(-c2ccccc2)cc1,0
CC(=O)N1CC(=O)N2[C@H](C1)[C@H](c1ccc(C#Cc3cccnc3)cc1)[C@@H]2CO,0
O=C(Nc1cccc(F)c1)N1CC(=O)N2[C@H](C1)[C@@H](c1ccc(-c3ccccc3F)cc1)[C@@H]2CO,0
SMILES,IDE exosite inh
COc1ccc(CN(C)C[C@H]2OCc3cnnn3CCCC(=O)N([C@@H](C)CO)C[C@H]2C)cc1,0
CC(C)NC(=O)N1CCCCN2[C@H](CO)[C@@H](c3ccc(C#C[C@@H](C)O)cc3)[C@@H]2C1,0
O=C(c1ccccc1)N1CC(=O)N2[C@@H](CO)[C@@H](c3ccc(C#CC4CC4)cc3)[C@@H]2C1,0
COc1ccccc1C#Cc1ccc([C@H]2[C@@H](C#N)N(C(=O)C3CC3)[C@H]2CO)cc1,-8.96
CN(C)CC#Cc1ccc([C@@H]2[C@H](CO)N3C(=O)CN(C(=O)c4cccnc4)C[C@@H]23)cc1,0
CCCNC(=O)N1[C@H](C#N)[C@H](c2ccc(-c3cccc(OC)c3)cc2)[C@H]1CO,0
COc1cccc(CN2CCCCN3[C@H](CO)[C@@H](c4ccc(C#Cc5cccnc5)cc4)[C@H]3C2)c1,0
CN(C)c1ccc2c(c1)[C@@H]1C[C@@H](CC(=O)NC3CCCCC3)O[C@@H](CO)[C@@H]1O2,0
CO[C@H](CN(C)C(=O)C1CCOCC1)[C@H](C)CN(C(=O)Nc1ccc(C(F)(F)F)cc1)[C@H](C)CO,0
C/C=C/c1ccc([C@H]2[C@@H](CO)N3C(=O)CN(S(=O)(=O)c4ccccc4)C[C@H]23)cc1,0
CN1CCCCN2[C@@H](CO)[C@@H](c3ccc(/C=C/c4ccccc4)cc3)[C@@H]2C1,-6.8
O=C(c1ccccc1F)N1CC(=O)N2[C@@H](CO)[C@@H](c3ccc(C#Cc4ccccc4)cc3)[C@@H]2C1,0
CN(C)C(=O)c1ccc(-c2ccc([C@@H]3[C@@H](CO)N4CCCCN(C(=O)C5CC5)C[C@H]34)cc2)cc1,0
CC(=O)N(C)C[C@H]1[C@H](c2ccc(-c3ccc(F)cc3)cc2)[C@@H](CO)N1C(C)=O,0
O=C(NC1CCCC1)N1CCCCN2[C@H](CO)[C@H](c3ccc(-c4ccccc4)cc3)[C@@H]2C1,0
O=C(c1ccccc1)N1CC(=O)N2[C@H](CO)[C@H](c3ccc(C#CCC4CCCC4)cc3)[C@@H]2C1,0
C/C=C/c1ccc(C2[C@H]3CNC[C@@H]2N3S(=O)(=O)Cc2ccccc2)cc1 (stereo partly drawn),0
N#Cc1ccc(-c2ccc([C@@H]3[C@H]4CNCC(=O)N4[C@H]3CO)cc2)cc1,0
CN1C(=O)c2cc(NC(=O)Nc3ccc(Cl)cc3)ccc2OC[C@H]2O[C@@H](CC(=O)NCCN3CCCCC3)CC[C@H]21,0
CCC(=O)N1CC(=O)N2[C@H](C1)[C@@H](c1ccc(-c3cccnc3)cc1)[C@@H]2CO,0
CS(=O)(=O)N1CC(=O)N2[C@@H](CO)[C@H](c3ccc(C#Cc4cccc(F)c4)cc3)[C@@H]2C1,0
C[C@H](CO)N1C[C@H](C)[C@H](CN(C)S(=O)(=O)c2ccc(F)cc2)OCCCC[C@H](C)Oc2ccc(N(C)C)cc2C1=O,0
CN1C(=O)c2cc(NC(=O)Cc3cccs3)ccc2OC[C@H]2O[C@H](CC(=O)NCCCN3CCOCC3)CC[C@@H]21,0
CCCNC(=O)N1CC(=O)N2[C@H](CO)[C@H](c3ccc(C#Cc4cccc(OC)c4)cc3)[C@@H]2C1,0
O=C(C[C@@H]1CC[C@@H](NS(=O)(=O)c2ccc(F)cc2)[C@@H](CO)O1)N1CCN(c2ccccc2)CC1,0
SMILES,IDE exosite inh
COc1cccc(C#Cc2ccc([C@@H]3[C@@H](C#N)N(C(=O)C4CC4)[C@H]3CO)cc2)c1,0
O=C(NC1CCCC1)N1CCCCN2[C@@H](CO)[C@H](c3ccc(/C=C/c4ccccc4)cc3)[C@@H]2C1,-15
COCC#Cc1ccc([C@@H]2[C@@H](C#N)N(C(=O)Cc3ccccc3)[C@@H]2CO)cc1,0
CCS(=O)(=O)N1CCCCN2[C@H](C1)[C@H](c1ccc(C#Cc3ccccn3)cc1)[C@@H]2CO,0
C/C=C/c1ccccc1[C@H]1[C@@H](C#N)N(C(=O)c2cccnc2)[C@@H]1CO,0
Cc1cccc(-c2ccc([C@H]3[C@H](CO)N4CCCCN(C(=O)NC(C)C)C[C@@H]34)cc2)c1,-13.7
CCS(=O)(=O)N1CCCCN2[C@H](C1)[C@@H](c1ccc(-c3ccccc3C)cc1)[C@@H]2CO,-8.8
